From PubChem BioAssay (Tox21)
Inconclusive results are not listed. Calls of active or inactive are those of the source. Unless noted, calls come from the whole dose curve.

What was measured:
[1] = target: KiSS-1 receptor (Homo sapiens) (UniProt Q969F8); test: Human kisspeptin (KISS1R) small molecule agonists, calcium flux assay in KISS1R-HEK293 cells (AID 1920064; active = well fitted activation curve with a large enough effect in the repeat runs)
Procedure, shortened: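 Calcium flux read-out: kinetic fluorescence at Ex/Em=480/540, 1 s intervals over 3 min, after pin-tool compound addition to dye-loaded KISS1R-HEK293 cells. Fifteen concentrations, triplicates.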

[2] = G protein-coupled receptor (GPCR) small molecule agonists, calcium flux assay: HEK293 wild type cell line counter screen (AID 1920065)
Procedure, shortened: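 Agonist mode; 18 h seeding at 37 C, 1 h dye load at 37 C; compounds pinned from DMSO, ATP as positive control; kinetic fluorescence 480/540 nm, 3 min, 1 s reads; 15 concentrations, triplicate.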

[3] = p53 small molecule agonists, cell-based qHTS assay with human liver microsomes (AID 1963577);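 note: p53 response element beta-lactamase reporter cells with liver microsomes plus NADPH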
Procedure, shortened: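 p53RE-bla cells; 5 h settle, 37 C/5% CO2; cpd + HLM 0.5 mg/mL + NADPH 0.5 mg/mL (final); 16 h 37 C; LiveBLAzer 2 h RT dark; fluorescence readout.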

[4] = p53 small molecule agonists, cell-based qHTS assay with rat liver microsomes (AID 1963578)
Procedure, shortened: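 Rat liver microsome activation: microsomes 0.5 mg/mL, NADPH 0.5 mg/mL final; p53RE-bla cells, 16 h 37 C; LiveBLAzer readout, 2 h RT dark.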

[5] = p53 small molecule agonists, cell-based qHTS assay with human liver microsomes: qHTS cell viability counter screen (AID 1963579); note: nearly all actives have a fitted effect of over 45% in size
Procedure, shortened: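 Luminescent CellTiter-Glo read-out, 30 min at room temperature, gauged cytotoxicity in p53RE-bla cells exposed 16 h at 37 C to DMSO-dissolved compounds with metabolic activation by human liver microsomes and NADPH, each 0.5 mg/mL final.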

[6] = p53 small molecule agonists, cell-based qHTS assay with rat liver microsomes: qHTS cell viability counter screen (AID 1963580); note: nearly all actives have a fitted effect of over 45% in size; note: potency is the fitted concentration of half-maximal effect
Procedure, shortened: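 Rat liver microsome (0.5 mg/mL final) and NADPH (0.5 mg/mL final) co-incubation with compounds for 16 h at 37 C on HCT-116 p53RE-bla cells; cytotoxicity taken from intracellular ATP luminescence.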

[7] = p53 small molecule agonists, cell-based qHTS assay: qHTS cell viability counter screen (AID 1963581); note: nearly all actives have a fitted effect of over 45% in size
Procedure, shortened: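 Cytotoxicity read-out: ATP-based luminescence (CellTiter-Glo, 30 min RT) measured in the same wells as the p53 reporter assay, HCT-116 p53RE-bla cells, 16 h compound exposure at 37 C.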

[8] = p53 small molecule agonists, cell-based qHTS assay (AID 1963582; active = well fitted activation curve with a large enough effect in the signal ratio in the repeat runs, not every such curve was filed as active; the % refers to the signal ratio; note: potency is the fitted concentration of half-maximal effect)
Procedure, shortened: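 Fluorescence intensity read-out of a beta-lactamase reporter under a p53 response element. Cells were exposed to DMSO-dissolved compounds for 16 h at 37 C, then developed with FRET substrate for 2 h at RT.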

[9] = target: 5-hydroxytryptamine receptor 2A (Homo sapiens) (UniProt P28223); test: 5-hydroxytryptamine receptor 2A (HTR2A) small molecule antagonists, cell-based qHTS assay (AID 1963586); note: nearly all actives have a fitted effect of over 45% in size
5-hydroxytryptamine receptor 2A (Homo sapiens), sequence (P28223 whole entry, looked up): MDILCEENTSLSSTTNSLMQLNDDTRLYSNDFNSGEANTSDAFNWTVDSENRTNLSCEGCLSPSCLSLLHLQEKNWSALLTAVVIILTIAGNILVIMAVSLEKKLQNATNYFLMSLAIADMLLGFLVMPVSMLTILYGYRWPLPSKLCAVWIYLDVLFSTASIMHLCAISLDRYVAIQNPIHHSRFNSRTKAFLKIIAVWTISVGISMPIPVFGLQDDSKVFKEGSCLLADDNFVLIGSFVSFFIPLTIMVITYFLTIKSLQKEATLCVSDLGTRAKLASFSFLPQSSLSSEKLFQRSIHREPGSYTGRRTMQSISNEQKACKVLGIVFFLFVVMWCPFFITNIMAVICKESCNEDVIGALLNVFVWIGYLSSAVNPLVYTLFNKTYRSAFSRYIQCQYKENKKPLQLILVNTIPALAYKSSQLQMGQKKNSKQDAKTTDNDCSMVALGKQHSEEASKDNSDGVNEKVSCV
Procedure, shortened: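 CHO cells stably expressing human HTR2A were plated for 18 h at 37 C, then loaded with calcium dye for 1 h. Compounds were preincubated 5 min at room temperature before DOI (4 nM solution) was added. Kinetic fluorescence was read for 3 min.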

[10] = target: 5-hydroxytryptamine receptor 2A (Homo sapiens) (UniProt P28223); test: 5-hydroxytryptamine receptor 2A (HTR2A) small molecule agonists, cell-based qHTS assay (AID 1963587); note: nearly all actives have a fitted effect of over 30% in size; note: potency is the fitted concentration of half-maximal effect
Procedure, shortened: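 Kinetic calcium-flux fluorescence (2 min, 1 sec intervals) after compound addition in agonist mode. HTR2A-CHO cells were cultured 18 h, then dye-loaded 1 h at 37 C.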

[11] = target: Muscarinic acetylcholine receptor M1 (Homo sapiens) (UniProt P11229); test: Cholinergic receptor muscarinic 1 (CHRM1) small molecule antagonists, cell-based qHTS assay (AID 1963588); note: nearly all actives have a fitted effect of over 40% in size; note: potency is the fitted concentration of half-maximal effect
Muscarinic acetylcholine receptor M1 (Homo sapiens), sequence (P11229 whole entry, looked up): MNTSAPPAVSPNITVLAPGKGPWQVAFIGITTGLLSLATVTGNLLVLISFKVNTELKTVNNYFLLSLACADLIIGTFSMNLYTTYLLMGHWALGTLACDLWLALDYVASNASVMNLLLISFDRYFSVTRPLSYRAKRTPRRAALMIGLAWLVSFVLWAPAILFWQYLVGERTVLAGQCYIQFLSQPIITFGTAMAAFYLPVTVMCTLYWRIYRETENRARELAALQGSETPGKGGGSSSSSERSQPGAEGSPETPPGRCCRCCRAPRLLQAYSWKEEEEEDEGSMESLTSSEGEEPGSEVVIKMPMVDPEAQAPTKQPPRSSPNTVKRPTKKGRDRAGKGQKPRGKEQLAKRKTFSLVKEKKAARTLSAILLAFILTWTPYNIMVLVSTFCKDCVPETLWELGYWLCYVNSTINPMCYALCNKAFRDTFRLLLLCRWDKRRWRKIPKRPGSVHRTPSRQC
Procedure, shortened: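 Compounds were tested at 15 concentrations in three independent runs. Dye-loaded CHRM1-CHO cells were exposed 5 min at room temperature before stimulation by acetylcholine added at 50nM. Intracellular calcium was read kinetically on FDSS for 3 min.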

[12] = target: Muscarinic acetylcholine receptor M1 (Homo sapiens) (UniProt P11229); test: Cholinergic receptor muscarinic 1 (CHRM1) small molecule agonists, cell-based qHTS assay (AID 1963589); note: nearly all actives have a fitted effect of over 35% in size
Procedure, shortened: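 Calcium flux read-out: kinetic fluorescence at 1 sec intervals after pin-tool compound addition to dye-loaded CHRM1-CHO cells (human M1). Agonist mode; 15 concentrations tested in triplicate independent runs.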

[13] = cAMP Responsive Elements (CRE) small molecule agonists, cell-based qHTS assay (AID 1963590)
Procedure, shortened: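 Beta-lactamase reporter readout: LiveBLAzer B/G FRET substrate, 2 h at room temperature, added after 3 h compound treatment of CRE-bla HEK 293T cells at 37 C/5% CO2.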

[14] = target: Beta-2 adrenergic receptor (Homo sapiens) (UniProt P07550); test: Adrenergic beta2 receptor (ADRB2) small molecule antagonists, cell-based qHTS assay (AID 1963592); note: series mostly up to about 92 µM; nearly all actives have a fitted effect of over 50% in size
Beta-2 adrenergic receptor (Homo sapiens), sequence (P07550 whole entry, looked up): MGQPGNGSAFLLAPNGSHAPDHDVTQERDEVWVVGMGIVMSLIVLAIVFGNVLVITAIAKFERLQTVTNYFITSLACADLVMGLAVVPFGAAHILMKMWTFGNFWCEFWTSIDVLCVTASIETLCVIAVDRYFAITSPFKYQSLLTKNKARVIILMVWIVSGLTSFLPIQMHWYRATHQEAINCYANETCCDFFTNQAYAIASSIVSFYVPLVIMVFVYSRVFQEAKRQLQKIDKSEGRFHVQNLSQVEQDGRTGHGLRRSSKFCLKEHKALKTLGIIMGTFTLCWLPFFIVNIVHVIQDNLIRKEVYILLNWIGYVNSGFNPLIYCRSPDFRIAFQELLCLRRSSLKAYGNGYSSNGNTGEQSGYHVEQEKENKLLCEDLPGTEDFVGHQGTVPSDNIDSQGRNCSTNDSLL
Procedure, shortened: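 Assay format: CHO-ADRB2 cells, 18-20hr seeding at 37C/5% CO2, then compound plus 1nM isoproterenol agonist mix for 0.5hr RT. Homogeneous time-resolved fluorescence cAMP detection after 1hr, expressed as 665/615 nm ratio.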

[15] = target: Beta-2 adrenergic receptor (Homo sapiens) (UniProt P07550); test: Adrenergic beta2 receptor (ADRB2) small molecule agonists, cell-based qHTS assay (AID 1963593);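 note: CHO cells stably overexpressing human ADRB2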
Procedure, shortened: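 CHO cells stably over-expressing ADRB2 were plated overnight at 37C, then dosed with compounds plus a stimulation mix containing 100uM IBMX and 25uM Ro-20-1724 for 0.5hr at room temperature. cAMP was measured by HTRF competition, 1hr.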

[16] = target: D(2) dopamine receptor (Homo sapiens) (UniProt P14416); test: Dopamine D2 receptor (DRD2) small molecule agonists, cell-based qHTS assay (AID 1963594); note: nearly all actives have a fitted effect of over 35% in size
D(2) dopamine receptor (Homo sapiens), sequence (P14416 whole entry, looked up): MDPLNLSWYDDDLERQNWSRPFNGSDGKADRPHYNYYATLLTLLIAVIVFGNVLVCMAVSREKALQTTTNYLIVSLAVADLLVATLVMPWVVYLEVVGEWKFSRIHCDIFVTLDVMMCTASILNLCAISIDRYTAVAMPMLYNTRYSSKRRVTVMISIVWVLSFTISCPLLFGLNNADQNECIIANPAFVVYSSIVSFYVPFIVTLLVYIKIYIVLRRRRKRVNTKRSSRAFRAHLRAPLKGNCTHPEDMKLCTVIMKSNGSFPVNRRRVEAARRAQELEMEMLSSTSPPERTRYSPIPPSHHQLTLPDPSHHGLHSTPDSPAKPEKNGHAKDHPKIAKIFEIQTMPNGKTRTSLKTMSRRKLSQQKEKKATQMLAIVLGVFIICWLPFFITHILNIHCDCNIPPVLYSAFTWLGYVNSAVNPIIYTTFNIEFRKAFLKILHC
Procedure, shortened: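 cAMP accumulation in DRD2-HEK293 cells measured by HTRF after 1 h detection; compounds added 10 min before NKH477 (200nM […]) forskolin-analogue stimulation, 30 min at room temperature, with Ro20-1724 present at 0.1 mM final.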

[17] = target: D(2) dopamine receptor (Homo sapiens) (UniProt P14416); test: Dopamine D2 receptor (DRD2) small molecule antagonists, cell-based qHTS assay (AID 1963595; active = well fitted inhibition curve with a large enough effect in the signal ratio in the repeat runs, with a control signal flat; the % refers to the signal ratio)
Procedure, shortened: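 HEK293 cells stably expressing DRD2, preincubated with 0.1 mM Ro20-1724 and compounds 10 min, were stimulated with 200 nM NKH477 plus 12 nM quinpirole for 30 min at room temperature; cAMP measured by HTRF (665/620 nm).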

[18] = cAMP Responsive Elements (CRE) small molecule antagonists, cell-based qHTS assay (AID 1963591; active = well fitted inhibition curve with a large enough effect in the signal ratio in the repeat runs, not every such curve was filed as active; the % refers to the signal ratio; note: potency is the fitted concentration of half-maximal effect)
Procedure, shortened: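 HEK293T CRE-bla; 18 h preincubation; compound pin-transfer; NKH477 0.25 uM final, 3 h, 37 C; LiveBLAzer FRET substrate 2 h RT.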

[19] = target: Gonadotropin-releasing hormone receptor (Homo sapiens) (UniProt P30968); test: Human gonadotropin-releasing hormone receptor (GnRHR) small molecule agonists, calcium flux assay in GnRHR-HEK293 cells (AID 1920063); note: nearly all actives have a fitted effect of over 35% in size
Gonadotropin-releasing hormone receptor (Homo sapiens), sequence (P30968 whole entry, looked up): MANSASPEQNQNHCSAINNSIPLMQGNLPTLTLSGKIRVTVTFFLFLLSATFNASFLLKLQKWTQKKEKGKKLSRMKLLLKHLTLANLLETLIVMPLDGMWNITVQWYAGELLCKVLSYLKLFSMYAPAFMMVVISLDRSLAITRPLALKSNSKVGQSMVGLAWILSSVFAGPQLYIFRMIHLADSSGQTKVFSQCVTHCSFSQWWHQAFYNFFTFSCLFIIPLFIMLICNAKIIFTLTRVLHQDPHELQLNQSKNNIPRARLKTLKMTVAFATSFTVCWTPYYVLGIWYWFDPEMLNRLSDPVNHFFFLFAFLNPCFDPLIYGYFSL
Procedure, shortened: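 Calcium-dye fluorescence, Ex/Em=480/540, recorded every 1 sec over 3 min after compound addition to GnRHR-HEK293 cells. Cells had been seeded 18 hours earlier and dye-loaded for 1 hour at 37 C. Fifteen concentrations, triplicates.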
% is set by controls: 0 for no effect and ±100 for the full control effect.

KiSS-1 receptor (Homo sapiens), sequence (Q969F8 whole entry, looked up): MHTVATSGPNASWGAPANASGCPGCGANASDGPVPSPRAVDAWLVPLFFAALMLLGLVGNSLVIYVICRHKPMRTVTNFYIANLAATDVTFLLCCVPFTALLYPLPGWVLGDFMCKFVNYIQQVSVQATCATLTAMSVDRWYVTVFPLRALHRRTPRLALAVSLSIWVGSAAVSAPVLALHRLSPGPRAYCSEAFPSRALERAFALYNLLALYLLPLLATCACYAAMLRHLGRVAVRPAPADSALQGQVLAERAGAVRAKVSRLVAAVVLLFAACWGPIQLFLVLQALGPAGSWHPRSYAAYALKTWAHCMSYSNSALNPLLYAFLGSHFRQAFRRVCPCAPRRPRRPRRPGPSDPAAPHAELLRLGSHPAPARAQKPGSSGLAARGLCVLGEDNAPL

COC(=O)[C@]1(C)CCC[C@@]2(C)[C@H]1CC=C1C=C(C(C)C)CC[C@@H]12
inactive: Potency [1] | Potency [2] | Potency [3] | Potency [4] | Potency [5] | Potency [6] | Potency [7] | Potency [8] | Potency [9] | Potency [10] | Potency [11] | Potency [12] | Potency [13] | Potency [14] | Potency [15] | Potency [16] | Potency [17]

O=[N+]([O-])c1cc([N+](=O)[O-])c2ccc(S(=O)(=O)O)cc2c1O
inactive: Potency [2] | Potency [5] | Potency [6] | Potency [7]

CC(=O)N(C)C
inactive: Potency [9] | Potency [10] | Potency [11] | Potency [12] | Potency [14] | Potency [16] | Potency [17]

CC1CCCC1
inactive: Potency [2] | Potency [9] | Potency [10] | Potency [11] | Potency [12] | Potency [18] | Potency [14] | Potency [16] | Potency [17]

CCCCCCCC1CCC(=O)O1 (stereo unspecified)
inactive: Potency [9] | Potency [10] | Potency [11] | Potency [12] | Potency [14] | Potency [15] | Potency [17]

CCCCCCCC/C=C\CCCCCCCC(=O)OCCO
inactive: Potency [19] | Potency [2] | Potency [5] | Potency [6] | Potency [7] | Potency [9] | Potency [10] | Potency [11] | Potency [12] | Potency [14] | Potency [15] | Potency [16] | Potency [17]

O=C(c1ccccc1)c1ccccc1
inactive: Potency [19] | Potency [2] | Potency [7] | Potency [8] | Potency [9] | Potency [10] | Potency [11] | Potency [12] | Potency [13] | Potency [18] | Potency [14] | Potency [15] | Potency [16] | Potency [17]

Nc1ccc(N)c([N+](=O)[O-])c1
inactive: Potency [9] | Potency [11] | Potency [12]

CCCCCCCCC(CCCCCC)C(=O)O (stereo unspecified)
inactive: Potency [19] | Potency [5] | Potency [7] | Potency [8] | Potency [9] | Potency [10] | Potency [11] | Potency [12] | Potency [13] | Potency [18] | Potency [14] | Potency [16] | Potency [17]

CCN(CC)CCCC(C)Nc1c2ccc(Cl)cc2nc2ccc(OC)cc12 (stereo unspecified)
inactive: Potency [1] | Potency [2] | Potency [5] | Potency [7]
active: Potency [8] 19.9 µM

[O-][n+]1ccccc1SSc1cccc[n+]1[O-]
inactive: activity change [19] 17.2% [at 11.8 µM, hits give high values] | activation [3] -14.9% [at 13.5 µM] | activation [4] -12.8% [at 13.6 µM] | activity change, negative = cytotoxicity [7] 8.83% [at 13.5 µM] | activity, negative = inhibition [11] 9.35% [at 12.6 µM] | activation [13] -1.24% [at 19 µM] | activation [15] 17.9% [at 19 µM]
active: Potency [6] 0.547 µM | Potency [10] 9.28 µM

CC(C)(c1ccccc1)c1ccccc1
active: Potency [11] 1.1 µM
inactive: Potency [19] | Potency [2] | Potency [4] | Potency [5] | Potency [7] | Potency [8] | Potency [9] | Potency [10] | Potency [12] | Potency [18] | Potency [14] | Potency [15] | Potency [16]

O=C1Cc2ccccc2C1
inactive: Potency [9] | Potency [10] | Potency [11] | Potency [12] | Potency [14] | Potency [16] | Potency [17]

O=C1c2c(O)ccc(O)c2C(=O)c2c(NCCNCCO)ccc(NCCNCCO)c21
inactive: Potency [1] | Potency [13]
active: Potency [6] 19.9 µM | Potency [18] 21.1 µM

COC(=O)[C@H]1[C@H]2C[C@@H]3c4[nH]c5cc(OC)ccc5c4CCN3C[C@H]2C[C@@H](OC(=O)/C=C/c2ccc(O)c(OC)c2)[C@@H]1OC
active: Potency [10] 19 µM
inactive: Potency [1] | Potency [2] | Potency [4] | Potency [5] | Potency [6] | Potency [7] | Potency [11] | Potency [12] | Potency [16]

O=C(/C=C/c1ccccc1)NCCO
inactive: Potency [6] | Potency [7] | Potency [9] | Potency [11] | Potency [12] | Potency [13] | Potency [18] | Potency [14] | Potency [15] | Potency [16]
active: Potency [10] 21.3 µM

CCc1ccc(O)c(C(C)(C)C)c1
active: Potency [10] 49 µM
inactive: Potency [1] | Potency [2] | Potency [4] | Potency [5] | Potency [7] | Potency [8] | Potency [12] | Potency [14] | Potency [16]

CNCC[C@H](Oc1cccc2ccccc12)c1cccs1
inactive: Potency [1] | Potency [2] | Potency [3] | Potency [4] | Potency [5] | Potency [6] | Potency [7] | Potency [12] | Potency [13] | Potency [18] | Potency [17]

S=P(N1CC1)(N1CC1)N1CC1
inactive: Potency [1] | Potency [2] | Potency [5] | Potency [6] | Potency [7] | Potency [8] | Potency [9] | Potency [11] | Potency [13] | Potency [16]

N[C@@H](C(=O)N[C@@H]1C(=O)N2C(C(=O)O)=C(Cl)CS[C@H]12)c1ccccc1
inactive: activity change [19] -0.646% [at 5.22 µM, hits give high values] | activation [2] -0.0598% [at 5.23 µM] | activation [3] 0.17% [at 5.99 µM] | activation [4] -0.141% [at 5.99 µM] | activity change, negative = cytotoxicity [5] 3.89% [at 5.99 µM] | activity change, negative = cytotoxicity [6] 0.042% [at 5.99 µM] | activation [8] 0.331% [at 5.99 µM] | activation [10] -1.95% [at 7.02 µM] | activity, negative = inhibition [11] 6.01% [at 5.58 µM] | activation [12] -0.906% [at 6.97 µM] | activation [13] -0.664% [at 8.39 µM] | activity change, negative = inhibition [18] -10.2% [at 8.39 µM] | activation [15] -30.9% [at 8.39 µM] | activity change, negative = inhibition [17] 6.7% [at 8.38 µM]

C[N+]1(C)CCC(OC(=O)C(O)(c2ccccc2)C2CCCC2)C1 (stereo unspecified)
inactive: Potency [1] | Potency [2] | Potency [7] | Potency [8] | Potency [10] | Potency [12] | Potency [13] | Potency [16] | Potency [17]
